Screening data: PubChem, several laboratories
Most compounds without a hit are left out; they make up all but 12% or so of the library.
PLAP act = human PLAP activation; P05187; 96,000 tested, 1.2% active; purified PLAP enzyme, luminescent substrate read-out; stronger effect = higher value; activation fold at 20 µM; AID 696; in the data active = activation fold above about 2
Target sequence (P05187 whole entry, looked up): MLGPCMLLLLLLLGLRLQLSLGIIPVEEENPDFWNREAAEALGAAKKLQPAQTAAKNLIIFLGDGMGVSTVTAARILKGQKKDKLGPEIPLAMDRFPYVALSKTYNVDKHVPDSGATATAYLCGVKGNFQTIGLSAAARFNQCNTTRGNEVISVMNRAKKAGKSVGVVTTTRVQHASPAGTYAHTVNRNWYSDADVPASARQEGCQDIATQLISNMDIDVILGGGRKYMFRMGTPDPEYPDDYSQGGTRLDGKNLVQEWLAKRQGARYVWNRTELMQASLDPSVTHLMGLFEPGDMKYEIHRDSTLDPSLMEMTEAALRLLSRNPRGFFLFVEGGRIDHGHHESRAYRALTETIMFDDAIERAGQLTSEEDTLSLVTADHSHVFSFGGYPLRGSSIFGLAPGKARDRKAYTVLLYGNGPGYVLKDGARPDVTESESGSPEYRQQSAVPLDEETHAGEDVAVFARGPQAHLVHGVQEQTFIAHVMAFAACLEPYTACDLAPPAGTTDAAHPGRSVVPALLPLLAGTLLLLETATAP
PostGolgi yeast = growth inhibition of a yeast mutant, post-Golgi transport screen; post-Golgi transport phenotypic cell assay; 98,000 tested, 0.9% active; inhibition, % at 10 µM;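 also: yeast cells grown in 1536-well plates; yeast grown about 18 h at 30C before absorbance read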
Cav3 T inh = blocks human Cav3.2 T-type calcium channel; 100,000 tested, 4% active; AID 449739; O95180; B-score at 10 µM; Cav3.2-expressing cells, Fluo-4 calcium fluorescence FDSS; stronger effect = lower value;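 active = single-dose well whose peak fluorescence ratio is a statistical outlier from its plate by either plate-standardised score or position-corrected B-score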
PostGolgi ctrl = yeast control strain growth, post-Golgi counter-screen; efflux-deficient yeast background strain, growth absorbance A615, 16 h; 98,000 tested, 5% active; inhibition, % at 10 µM
D1 allo mod = allosterically modulates the human D1 dopamine receptor | P21728 | HEK293 D1, CRE-luciferase, dopamine EC30 potentiation; actives deviate in either direction | B-score at 10 µM | 58,000 tested, 5.9% active | AID 641;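 active = luminescence count or its row- and column-corrected plate score outside the 99.7% band of the plate's sample wells, on either side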
hDAT+cocaine = changed human dopamine transporter uptake under cocaine IC80; AID 449768; 110,000 tested, 1.3% active; B-score at 10 µM; LLC-PK1 hDAT cells, [14C]-dopamine uptake with cocaine IC80; actives deviate in either direction;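 active = Z score or B-score, a plate-position-corrected score, falls beyond the plate's 99.7% confidence bounds, in either direction; inactive = both scores lie inside the 99.7% bounds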
A number is an active result. Rule as the data show it, unless noted: active = inhibition above about 30%; inactive = the rest.

`Cc1nc(N[C@@H](Cc2ccccc2)C(=O)O)c2oc3ccccc3c2n1` gave PLAP act inactive, PostGolgi yeast inactive and PostGolgi ctrl inactive.
`CCOc1ccccc1NC(=O)CSc1nnc2c(CC)c(C)nc(N)n12` gave PLAP act inactive, PostGolgi yeast inactive, Cav3 T inh inactive, PostGolgi ctrl inactive, D1 allo mod inactive and hDAT+cocaine inactive.
For CC(=O)c1c(C)[nH]c(C(=O)NCCc2cccc(C)c2)c1C the results were PLAP act inactive, PostGolgi yeast inactive, Cav3 T inh inactive, PostGolgi ctrl inactive, D1 allo mod -2.75 and hDAT+cocaine inactive.
Screening CC1(c2nnc(-c3ccncc3)o2)CC(c2ccc(F)cc2)=NO1 (stereo not drawn) returned Cav3 T inh inactive and hDAT+cocaine -2.33.
Screening COc1ccc(N(CC(=O)Nc2cccc(OC)c2)S(=O)(=O)c2c(C)nn(C)c2C)cc1 returned PLAP act inactive, PostGolgi yeast inactive, Cav3 T inh inactive, PostGolgi ctrl inactive and hDAT+cocaine inactive.
COc1ccccc1N1CCN(C(=O)c2ccc3c(Cl)c4c(nc3c2)CCCC4)CC1 was read as Cav3 T inh inactive and hDAT+cocaine inactive.
CCCN1CCCc2cc(CN)ccc21 was read as PLAP act inactive, PostGolgi yeast inactive, Cav3 T inh inactive, PostGolgi ctrl inactive, D1 allo mod inactive and hDAT+cocaine -2.4.
c1ccc2c(c1)OCC(c1nnc3sc(-c4ccc5c(c4)OCO5)nn13)O2 (stereo not drawn) was read as PLAP act inactive, PostGolgi yeast inactive, Cav3 T inh inactive, PostGolgi ctrl inactive, D1 allo mod inactive and hDAT+cocaine -8.6.
`Cc1ccnc(NS(=O)(=O)c2ccc(NC(=O)C34CC5CC(C)(CC(C)(C5)C3)C4)cc2)n1` gave PLAP act inactive, PostGolgi yeast inactive, Cav3 T inh inactive, PostGolgi ctrl inactive and hDAT+cocaine 2.8.
For CC(=O)c1c(C(C)=O)c(C)n(-c2nc(-c3ccc(Br)cc3)c(C)s2)c1C the results were PLAP act inactive, PostGolgi yeast inactive, PostGolgi ctrl 56 and hDAT+cocaine inactive.
COc1ccc(CCNC(=O)Cn2cnc3c(cnn3-c3ccccc3Cl)c2=O)cc1OC was read as PLAP act inactive, PostGolgi yeast inactive, Cav3 T inh inactive, PostGolgi ctrl inactive, D1 allo mod inactive and hDAT+cocaine inactive.
Cc1cc(C)c2c3c(c(-c4ccccc4)n2n1)c(=O)n(C)c(=O)n3C was read as D1 allo mod 5.6.
For O=C(NNC(=O)C1CC(c2cccnc2)=NO1)Nc1cccc(F)c1 (stereo not drawn) the results were PLAP act inactive, PostGolgi yeast inactive and PostGolgi ctrl inactive.
Screening O=C(NCCO[N+](=O)[O-])c1cccnc1 returned Cav3 T inh inactive and hDAT+cocaine inactive.
N#C/C(=C\c1ccc(O)c(O)c1)S(=O)(=O)c1ccccc1 was read as PLAP act inactive, PostGolgi yeast inactive, Cav3 T inh inactive, PostGolgi ctrl inactive, D1 allo mod inactive and hDAT+cocaine -2.6.
For COc1ccccc1C(=O)N(Cc1nc(-c2ccc(Cl)cc2)no1)C(C)C the results were PLAP act inactive, PostGolgi yeast inactive, Cav3 T inh inactive, PostGolgi ctrl 32.4, D1 allo mod inactive and hDAT+cocaine inactive.
CCN(C(=O)c1ccc2c(Cl)c3c(nc2c1)CCC3)c1cccc(C)c1 was read as Cav3 T inh -5.58 and hDAT+cocaine inactive.
For CCOc1ccc(N2CC(C(=O)Nc3ccccc3F)CC2=O)cc1 (stereo not drawn) the results were PLAP act inactive, PostGolgi yeast inactive, Cav3 T inh inactive, PostGolgi ctrl inactive, D1 allo mod inactive and hDAT+cocaine inactive.
Screening COc1ccc(CNc2oc(COc3ccc(Cl)cc3)nc2C#N)cc1 returned PLAP act inactive, PostGolgi yeast inactive, Cav3 T inh -4.4, PostGolgi ctrl inactive, D1 allo mod inactive and hDAT+cocaine inactive.
`Cc1ccc(NS(=O)(=O)c2cc(C(=O)NCCSC3CCCCC3)ccc2C)cc1` gave PLAP act inactive, PostGolgi yeast inactive, Cav3 T inh -4.5, PostGolgi ctrl inactive and hDAT+cocaine inactive.
Screening CCOCCCNC(=O)C1CCN(S(=O)(=O)N2CCCCC2)CC1 returned PLAP act inactive, PostGolgi yeast inactive, PostGolgi ctrl inactive and D1 allo mod inactive.
`CC(NCc1ccc2c(c1)OCO2)C(=O)NC1CCCc2ccccc21` (stereo not drawn) gave PLAP act inactive, PostGolgi yeast inactive, Cav3 T inh inactive, PostGolgi ctrl inactive and hDAT+cocaine inactive.
`CCCN(N=Nc1cccc([N+](=O)[O-])c1)c1cccc([N+](=O)[O-])c1` gave PLAP act inactive, PostGolgi yeast inactive, Cav3 T inh -4.2, PostGolgi ctrl inactive and hDAT+cocaine inactive.
`CCOC(=O)C1=C(O)/C(=C\c2ccc(CNC(=O)C(=O)Nc3ccccc3)o2)N=C1C` gave PLAP act inactive, PostGolgi yeast inactive, Cav3 T inh inactive, PostGolgi ctrl inactive and hDAT+cocaine inactive.
Screening COc1cc(OC)cc(C(=O)N(Cc2nc(-c3cccc(C)c3)no2)C(C)C)c1 returned PLAP act inactive, PostGolgi yeast inactive, Cav3 T inh -6.71, PostGolgi ctrl inactive, D1 allo mod inactive and hDAT+cocaine inactive.
Screening COc1ccc(C)cc1NC(=O)C(=O)NNC(=O)c1ccco1 returned PLAP act 2.5, PostGolgi yeast inactive, Cav3 T inh inactive, PostGolgi ctrl inactive and hDAT+cocaine inactive.
O=C(CN(Cc1ccc(F)cc1)C(=O)c1ccco1)NCc1ccc(F)cc1 was read as PLAP act inactive, PostGolgi yeast inactive, Cav3 T inh inactive, PostGolgi ctrl inactive, D1 allo mod inactive and hDAT+cocaine inactive.
Screening Cc1nc(SCC(=O)NCc2ccco2)c2c3c(sc2n1)CCCC3 returned PLAP act inactive, PostGolgi yeast inactive, Cav3 T inh inactive, PostGolgi ctrl inactive and hDAT+cocaine inactive.
`O=c1c2cnn(-c3ccccc3)c2nnn1Cc1ccccn1` gave PLAP act inactive, PostGolgi yeast inactive, Cav3 T inh inactive, PostGolgi ctrl inactive and hDAT+cocaine 2.7.
Screening COc1ccc(-c2cnn(-c3ccccc3)c2N)cc1OC returned PLAP act inactive, PostGolgi yeast inactive, Cav3 T inh inactive, PostGolgi ctrl inactive, D1 allo mod inactive and hDAT+cocaine inactive.
For COc1cccc(C(=O)Nc2ccc(N3CCN(S(C)(=O)=O)CC3)cc2)c1 the results were PLAP act inactive, PostGolgi yeast inactive, Cav3 T inh inactive, PostGolgi ctrl inactive and hDAT+cocaine inactive.
For CCOC(=O)N1CCN(C(=O)C2CCCN(S(=O)(=O)c3ccc(C)cc3)C2)CC1 (stereo not drawn) the results were PLAP act inactive, PostGolgi yeast inactive, Cav3 T inh inactive, PostGolgi ctrl inactive and hDAT+cocaine inactive.
CC(=O)N(CCc1ccccc1C)Cc1cc2cc3c(cc2[nH]c1=O)OCO3 was read as PLAP act inactive, PostGolgi yeast inactive, Cav3 T inh inactive, PostGolgi ctrl inactive, D1 allo mod inactive and hDAT+cocaine inactive.
